Reference: PMC4552634, “A New Set of Chemical Starting Points with Plasmodium falciparum Transmission-Blocking Potential for Antimalarial Drug Discovery” (PLoS ONE, 2015)
The campaign covered roughly 13,000 compounds. About 3,200 (25%) showed an effect of 50% or more. Some of the results follow.

The compounds below were run on P. falciparum stage V gametocytes. Details: 48 h, 5 µM; inhibitor.
Set-up: BacTiter-Glo ATP luminescence viability of purified stage V gametocytes in 384-well plates, per cent inhibition versus DMSO

Row | SMILES | % Inhibition
1 | Cc1ccc(NC(=O)Nc2ccccc2F)cc1-c1ccc(C(=O)Nc2ccncc2)cc1 [TCMDC-133706] | -10.32%
2 | CCCC(C)Nc1nc(C)cc(N[C@@H](Cc2ccccc2)C(=O)Nc2ccc(OC)cc2)n1 (stereo partly shown) [TCMDC-134881] | -19.42%
3 | NC(N)=NN=Cc1c2ccc(Cl)cc2c(Cl)c2ccc(Cl)cc12 [TCMDC-137884] | 111.2%
4 | CN1CCCCC1CCc1cc(C(=O)Nc2ccc(-c3ccc(O)cc3)cc2)ccc1O (stereo not shown) [TCMDC-132103] | -69.36%
5 | CC(CN(C)C)C(=O)Nc1cccc(-c2ccc(-c3nc4ccccc4[nH]3)s2)c1 (stereo not drawn) [TCMDC-137102] | -38.48%
6 | CCc1nnc2sc(-c3cccc(NC(=O)c4ccc(OC)c(Cl)c4)c3)nn12 [TCMDC-125049] | -8.625%
7 | CCc1ccc(Cc2cnc3nc(N)nc(N)c3c2C)cc1CC [TCMDC-138054] | 77.27%
8 | COc1ccc(CNC(=O)c2cc3c(=O)n4ccccc4nc3n(CCc3ccccc3)c2=N)cc1 [TCMDC-124474] | -41.5%
9 | CCN(CC)CCN(Cc1ccc(-c2ccc(Cl)cc2)cc1)C(=O)Cn1cc(CN(C)C)c(=O)nc1SCc1ccc(F)cc1 [TCMDC-140406] | 107.7%
10 | Cc1cccc2nc(C(=O)Nc3nc(CN4CCC(C)CC4)cs3)cn12 [TCMDC-125340] | 11.88%
11 | Cc1cc(C)c2[nH]cc(C(=O)O)c(=O)c2c1 [TCMDC-123953] | 3.462%
12 | COc1c(C=NNc2nc(Nc3ccccc3)nc(Nc3ccccc3)n2)ccc(Br)c1O [TCMDC-125800] | 79.97%
13 | CN(C)CCOc1ccc(NC(=O)NC(C)(C)c2nc(-c3ccc(Cl)c(O)c3)c(-c3ccncc3)[nH]2)cc1 [TCMDC-140744] | -34.41%
14 | OCCn1c(CNCCCNc2nc3ccccc3[nH]2)cc2c(Cl)cc(Cl)cc21 [TCMDC-140142] | 2.661%
15 | CCCCCN(C(=O)Nc1cc(C(F)(F)F)cc(C(F)(F)F)c1)C(C)c1nc2ccccc2c(=O)n1CC (stereo not shown) [TCMDC-124043] | -29.97%
16 | CCN1CCC(N(CCCCCCc2ccc(C(F)(F)F)cc2)C(=O)Cn2c(CCc3cccc(F)c3F)cc(=O)c3ccccc32)CC1 [TCMDC-141339] | 43.24%
17 | CCCC(C)Nc1nc(C)cc(N[C@@H](CC(C)C)C(=O)NCc2cccc(F)c2)n1 (stereo partly shown) [TCMDC-134768] | -55.2%
18 | OC1CCCN(Cc2ccc(-c3cccc(-c4nc5ccccc5[nH]4)c3)cc2)C1 (stereo not shown) [TCMDC-133836] | -1.76%
19 | Cc1ccc2[nH]c(-c3ccc(/C=C/C(=O)NC4CCN(Cc5ccccc5)CC4)cc3)nc2c1C [TCMDC-140451] | -45.16%
20 | Fc1ccc(Nc2n[nH]c(CNC3CCN(Cc4ccc(Cl)c(Cl)c4)CC3)n2)cc1 [TCMDC-138655] | -23.76%
21 | CCNc1cc(C(=O)N[C@@H](Cc2cc(F)cc(F)c2)[C@H](O)CNCc2cccc(C(F)(F)F)c2)cc(N2CCCCS2(=O)=O)c1 [TCMDC-134678] | -1.763%
22 | COc1cccc(C(=O)NCc2n[nH]c(=S)n2-c2ccc(Cl)c(Cl)c2)c1 [TCMDC-123816] | 81.2%
23 | O=C(N[C@H]1CCN(Cc2ccc(OCCN3CCNCC3)c(Br)c2)C1)c1ccc(Cl)c(Cl)c1 [TCMDC-140284] | 61.32%
24 | CN(CCN)Cc1ccc(-c2ccc(-c3nc4ccc(F)cc4[nH]3)s2)cc1 [TCMDC-132819] | 40.81%
25 | COc1ccc(NC(=O)Nc2ccc(C)c(-c3ccc(C(=O)NCCN4CCCC4)cc3)c2)cc1 [TCMDC-134196] | -27.29%

Row | SMILES | % Inhibition
26 | O=C(Nc1ccc(C(=O)OCC2CCCN3CCCCC23)cc1)c1ccc(Cl)c(Cl)c1 (stereo not drawn) [TCMDC-124027] | 3.603%
27 | O=C(Nc1cccc(C(F)(F)F)c1)c1cccc2[nH]c(C(F)(F)F)nc12 [TCMDC-141579] | 65%
28 | COc1cc(Cc2cnc(N)nc2N)ccc1Oc1ccc(N)cc1 [TCMDC-138639] | -31.17%
29 | CCOc1cc(C(C)C)ccc1N1CCN(CCCCNC(=O)c2ccc(NC(=O)c3ccc(Cl)cc3)cc2)CC1 [TCMDC-138519] | -10.71%
30 | CCn1c(SCc2ccc(F)cc2)nc2sc3c(c2c1=O)CCN(C)C3 [TCMDC-124551] | 44.44%
31 | O=C(Cc1cccc(Cl)c1)Nc1ccc(N2CCC(NCc3ccc4ncccc4c3)CC2)cc1 [TCMDC-124660] | 24.81%
32 | Cc1cc(NC2CCCC2)nc(Nc2ccccc2)n1 [TCMDC-133459] | -35.61%
33 | Cc1ccc(Nc2nccc(NCC(O)c3ccc(C(F)(F)F)cc3)n2)cc1 (stereo not shown) [TCMDC-136593] | 10.35%
34 | OC(CN1CCN(Cc2ccccc2)CC1)Cn1c(-c2ccccc2)c(-c2ccccc2)c2ccccc21 (stereo not drawn) [TCMDC-124021] | 9.388%
35 | COCc1ccccc1C(=O)NCCOc1cc(C)cc(C)c1 [TCMDC-134843] | -15.71%
36 | CC1(C)N=C(N)N=C(N)N1OCc1cc(Cl)c(CON2C(N)=NC(N)=NC2(C)C)cc1Cl [TCMDC-131624] | 88.84%
37 | COc1cc(C(=O)Nc2ccc3nc(N4CCN(C)CC4)cc(C)c3c2)cc(OC)c1OC [TCMDC-123591] | 10.02%
38 | Oc1ccc(CCCNc2nc(NCc3ccccc3-c3ccccc3)nc(N3CCNCC3)n2)cc1 [TCMDC-133391] | 23.94%
39 | COc1cc2ccccc2c(CNCCCCCCNCc2c(OC)c(OC)cc3ccccc23)c1OC [TCMDC-137795] | 103.3%
40 | CCCCNC(=O)c1[nH]c2c(NC(=O)COc3ccccc3)cccc2c1-c1cccc(NC(=O)C(N)CO)c1 (stereo not shown) [TCMDC-140060] | -98.74%
41 | Cl.Oc1ccc(Nc2nc(NCC3CCCO3)c3ccccc3n2)cc1 (stereo not shown) [TCMDC-123730] | 79.07%
42 | CN1CCc2ccc(NC(=O)Nc3cccc(C(=O)c4ccccc4)c3)cc2C1 [TCMDC-139177] | -22.18%
43 | Cc1cccc2nc(-c3ccc(-c4ccc(C(=O)NCCN5CCCC5)cc4)s3)[nH]c12 [TCMDC-132316] | 46.47%
44 | COc1ccc2nccc([C@@H](O)CN3CCC(NCc4ccc5nc[nH]c(=O)c5c4)CC3)c2c1 [TCMDC-140981] | 0.6377%
45 | Cc1cccc2nc(-c3ccc(-c4cccc(CNCCc5ccncc5)c4)s3)[nH]c12.O=C(O)C(F)(F)F [TCMDC-132853] | -22.63%
46 | Cc1ccc2nc3ccccc3c(NCCN3CCN(C)CC3)c2c1 [TCMDC-138018] | 95.43%
47 | CCc1ccc(OCc2ccccc2C(=O)Nc2ccc3nc(C)cc(N)c3c2)cc1 [TCMDC-125882] | 102.8%
48 | CN(C(=O)c1nn(-c2ccccn2)c2nccc(-c3cccs3)c12)C1CCCCC1 [TCMDC-124797] | 11.83%
49 | O=C(/C=C/c1cccs1)NC1CCC(CN2CCC(c3c[nH]c4ccccc34)CC2)CC1 (stereo not drawn) [TCMDC-139759] | 42.82%
50 | COc1ccc(CNCc2cccc(-c3ccc(-c4nc5ccccc5[nH]4)cc3)c2)cc1.O=C(O)C(F)(F)F [TCMDC-132718] | 76.66%

Row | SMILES | % Inhibition
51 | CCN(CC)CCCCNc1cc(-c2[nH]c(-c3c(Cl)cccc3Cl)nc2-c2ccc3cc(OC)ccc3c2)ccn1 [TCMDC-141249] | 85.02%
52 | COc1ccc(OC)c(CNCC(O)c2cc(C(F)(F)F)cc(C(F)(F)F)c2)c1 (stereo not drawn) [TCMDC-140306] | 38.32%
53 | NC(N)=Nc1ccc(OCCCCCOc2ccc(N=C(N)N)c(Cl)c2)cc1Cl [TCMDC-137577] | 34.57%
54 | Cn1c(=O)n(C)c2cc(CNCCNc3ccnc4cc(Cl)ccc34)ccc21 [TCMDC-125236] | 26.13%
55 | O=C(Cn1c(CCc2cccc(F)c2F)cc(=O)c2ccccc21)N(CCN1CCCCC1)Cc1ccc(-c2ccc(C(F)(F)F)cc2)cc1 [TCMDC-141142] | -28.19%
56 | CC(=O)Nc1ccc(OCCCCN(Cc2ccccc2C(F)(F)F)c2ccc(C#N)c(C(F)(F)F)c2)c(Cl)c1 [TCMDC-132787] | 69.01%
57 | COc1cc2nc(N3CCC(CNC(=O)c4ccc(-c5ccc(C#N)cc5C)cc4)CC3)nc(N)c2cc1OC [TCMDC-138735] | 105.2%
58 | COc1ccc(NC(=O)c2ccc3[nH]c(-c4ccc(Cl)cc4)cc3c2)cc1OCCN(C)C [TCMDC-138706] | -82.62%
59 | CCCN(CCC)CCCNc1ccc(C(=O)Nc2ccc(OCC)cc2)cc1[N+](=O)[O-] [TCMDC-125691] | 12.73%
60 | O=C(CSc1nn(-c2ccccc2)c(=S)s1)c1c[nH]c2ccccc12 [TCMDC-124894] | 95.1%
61 | COc1ccc2nccc([C@@H](O)CN3CCC(NCCNc4ccccn4)CC3)c2c1 [TCMDC-140562] | 28.84%
62 | CCc1ccc(NC(=O)c2ccc(CN3CCCN(Cc4cccc(Cl)c4)CC3)cc2)cc1 [TCMDC-136438] | -4.503%
63 | O=C(N[C@@H](Cc1ccccc1)[C@H](O)CNC1CCCc2ccccc21)c1cc(C2CCCC2)cc(N2CCCC2=O)c1 (stereo partly drawn) [TCMDC-134656] | -0.2102%
64 | Cc1cc(N)cc2[nH]c(-c3ccc(N)cc3)nc12 [TCMDC-124391] | -6.074%
65 | COc1ccc2nccc([C@@H](O)CN3CCC(NCCOc4ccccc4C#N)CC3)c2c1 [TCMDC-140712] | 9.495%
66 | CN1CCCN(Cc2cccc(-c3ccc(NS(=O)(=O)c4cccc5cccnc45)cc3)c2)CC1 [TCMDC-136481] | 100.2%
67 | CC(=O)Nc1ccc(Nc2c3ccccc3nc3ccccc23)cc1 [TCMDC-124356] | 67.17%
68 | COc1ccc(S(=O)(=O)NCC2CCCN(CCCCCNC(=O)/C=C/c3ccc(Cl)c(Cl)c3)C2)cc1 (stereo not drawn) [TCMDC-139595] | 95.6%
69 | CC(=NNC(=S)NCc1ccco1)c1ccccn1 [TCMDC-137906] | 99.6%
70 | O=C(c1cccs1)N(Cc1cccc(-c2ccc(CNC3CCCC3)cc2)c1)C1CCN(Cc2ccccc2)CC1 [TCMDC-140567] | 107%
71 | CN1CCCC(CN2CCN(Cc3ccc(-c4ccc(-c5nc6ccccc6[nH]5)cc4)cc3)CC2)C1.O=C(O)C(F)(F)F (stereo not shown) [TCMDC-133903] | 95.28%
72 | COc1cccc2cc(C(=O)N[C@@H](CC(C)C)C(=O)Nc3cc(F)ccc3Br)oc12 [TCMDC-135547] | 2.093%
73 | CCOCc1cnc(C)nc1NCC(=O)c1c(C)[nH]c2cc(C)ccc12 [TCMDC-124067] | -5.397%
